Experiment [1] is described as follows: circadian clock period modulators, cell-based, LOPAC library, luminescence reporter (AID 2774).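 Also: values are relative to mean of DMSO wells on each plate.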 As to conditions: circadian reporter cells, at 7 µM, actives lie on both sides.
In experiment [2] the test system is Hepatitis C virus NS3 helicase. Nature of the experiment: HCV NS3 helicase inhibitors, primary screen, biochemical, fluorescence polarization, LOPAC1280 library (AID 687035; in the data active = inhibition above about 37%). As to conditions: Purified HCV NS3 helicase, Cy5-dT15 ssDNA binding fluorescence polarization; stronger effect = higher value; concentration not given here.
Experiment [3] can be described thus: Cy5 fluorescence quenching or enhancement artefacts, artefact control for HCV NS3 helicase inhibitor project, biochemical, LOPAC1280 (AID 687037). As to conditions: Cy5-DNA-NS3h complex fluorescence interference counterscreen.
The subject of experiment [4] is Aerobactin synthetase IucA (Klebsiella pneumoniae). Nature of the experiment: IucA aerobactin synthetase inhibitors, biochemical, Tocris library, absorbance (AID 1345561).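 Also: 100% = enzyme without compound and 0% = no enzyme.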 As to conditions: purified IucA enzyme assay, absorbance (OD) read-out; stronger effect = lower value;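 tested at 8 µM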.
The nature of experiment [5]: sensitizers of A549 cells to miR-34 induction, primary screen, imaging, A549 dox-inducible miR-34, nuclei and caspase counts (AID 1347080;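 active = compounds whose cell count with miR-34 switched on is under 0.7 times the count with it off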). As to conditions: A549 miR-34 inducible, Hoechst nuclei count, 48 h.
A short description of experiment [6]: modifiers of HSF1 nuclear foci, imaging, Selleck Cancer Library (AID 1347162; in the data active = plate-normalised HSF1 focus index below about 0.46). As to conditions: human cells, at 10 µM; SSMD: measured here: HSF1 foci SSMD mean; cell count: measured here: cell number; plate-normalised HSF1 focus index: stronger effect = lower value.
Experiment [7] is described as follows: phospholipid biosynthesis inhibitors in animal cells, primary screen, cell-based, LOPAC library, screen 4 (AID 1347384). As to conditions: phospholipid biosynthesis inhibition screen, at 10 µM.
The nature of experiment [8]: viability rescue of complex I mutant cybrids, primary screen, cell-based, galactose medium, ATP luminescence (AID 1645843;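 active = z-score of at least 1.8 in each of two replicates, scored against plate mean and spread of sample wells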;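 also: positive z means more ATP and so rescue of galactose-driven cybrid death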). The following applies: complex I mutant cybrid cells, 72 h, stronger effect = higher value.
The nature of experiment [9]: liver-stage malaria parasite growth inhibition, primary screen, cell-based, HepG2, luciferase luminescence, HepG2 viability (AID 624349; in the data active = parasite load remaining mostly below about 12%, no sharp cut-off; inactive = mostly above about 10%;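 also: 100% = mean of DMSO negative control wells on the same plate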). As to conditions: P. berghei liver stage in HepG2, luciferase luminescence, concentration not given here; parasite load remaining: stronger effect = lower value; viability: measured here: HepG2 viability without parasites.
A short description of experiment [10]: survival rescue of mitochondrial mutant cells in low glucose, primary screen, MELAS cybrids, Rieske KO mouse fibroblasts, CellTiter-Glo (AID 1508586;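 active = mean z-score across replicates of 1.96 or higher in either the MELAS or the Rieske mutant cell line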;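 also: z relative to plate mean and SD of compound and empty wells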).
Experiment [11] can be described thus: hESC survival regulators, cell-based (AID 493140).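 Also: cells exposed to compounds for four days before counting.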 As to conditions: human embryonic stem cell survival screen; stronger effect = higher value.
A short description of experiment [12]: inhibitors of Cryptococcus chitosan production, flow cytometry, Cibacron Brilliant Red staining (AID 1347148).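 Also: compound exposure lasted three days at 37 degrees C.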 As to conditions: Cryptococcus neoformans chitosan, stronger effect = lower value; at 10 µM unless noted.
Setting [13] is: stronger effect = lower value, cell number ratio, induced over uninduced.
Setting [14] is: measured here: relative caspase fold change +Dox/-Dox.
[15] abbreviates: measured here: total cells with miR-34 induction, stronger effect = lower value.
Where [16] appears, read: measured here: total cells without miR-34 induction.

The results in this text go back to PubChem BioAssay.

Structures are written as SMILES. Several values for one entry are separate records, joined by “and”; a condition that tells them apart may be missing. Equal values may be shown once. Where a structure was tested more than once in an assay, its records may differ in their call. Activity calls are given as the source filed them. Unless noted, no rule for the calls is given here.

For `CC(C)(C)c1ccc(S(=O)(=O)/C=C/C#N)cc1`, the period change in experiment [1] is -0.05 h (inactive). Further, in [2], the inhibition was -4% (inactive). The fluorescence ratio (interference) in experiment [3] is 0.9 (inactive). The remaining activity in [4] was 114% (inactive). In addition, the fold change in experiment [5] (setting [13]) was 0.996 (inactive) and 0.965 (inactive); in experiment [5] (setting [14]), 0.975 and 1.39. The cell count in experiment [5] (setting [15]) was 4040 and 1980; in experiment [5] (setting [16]), 4060 and 2060; in experiment [6], 6870. The SSMD in [6] was -5.26. The plate-normalised HSF1 focus index in experiment [6] was 0.733 (inactive). Also, the call in [7] was inactive. For the same compound, the z-score in experiment [8] is -1.5 (inactive) and -1.04 (inactive).

Turning to `CN(C(=O)CCCOc1ccc2[nH]c(=O)ccc2c1)C1CCCCC1`, in [1], the period change was -0.015 h (inactive). In addition, in [9], the parasite load remaining is 30.5% (inactive). This compound had a viability in experiment [9] of 71.5%. For the same compound, the inhibition in [2] was -1% (inactive). Besides, the fluorescence ratio (interference) in experiment [3] was 1 (inactive). In addition, the remaining activity in [4] is 117% (inactive). In addition, the fold change was 1.04 (inactive) and 0.982 (inactive) and 0.9 (inactive) in experiment [5] (setting [13]); 2.05 and 0.725 and 1.16 in experiment [5] (setting [14]). In addition, the cell count in [5] (setting [15]) is 8910 and 7180 and 9490; in [5] (setting [16]), 8530 and 7310 and 10500. In experiment [7], the result was inactive. The z-score is 0.542 (inactive) in experiment [10] (MELAS cybrid survival, CellTiter-Glo 48 h, stronger effect = higher value); -0.471 in experiment [10] (Rieske KO mouse fibroblast survival, CellTiter-Glo 72 h); -0.385 (inactive) and 0.22 (inactive) and -0.02 (inactive) in [8].

As to `CCCCCCCCCCCCC/C=C/[C@@H](O)[C@H](CO)NC(C)=O`, the survival in experiment [11] was 95 (inactive). Also, the remaining activity in experiment [4] was 114% (inactive). Further, the fold change is 0.919 (inactive) and 1.02 (inactive) and 0.95 (inactive) in experiment [5] (setting [13]); 1.09 and 0.67 and 0.924 in experiment [5] (setting [14]). Further, the cell count in [5] (setting [15]) was 5360 and 6170 and 8250; in experiment [5] (setting [16]), 5840 and 6040 and 8680. Besides, the fold fluorescence in experiment [12] is 5.52 (inactive). Further, the z-score in experiment [8] is -1.23 (inactive).

`O=C1Cc2c([nH]c3ccc(Br)cc23)-c2ccccc2N1`: the period change in experiment [1] is -0.835 h (active). The parasite load remaining in experiment [9] was 33% (inactive). In experiment [9], this compound showed a viability of 64.2%. In addition, the inhibition in experiment [2] was 1% (inactive). In addition, the fluorescence ratio (interference) in experiment [3] is 1 (inactive). Further, the remaining activity in experiment [4] was 115% (inactive). Also, the fold change in experiment [5] (setting [13]) was 1.11 (inactive) and 0.922 (inactive) and 1.05 (inactive); in experiment [5] (setting [14]), 0.981 and 0.403 and 0.535. The cell count in experiment [5] (setting [15]) was 4020 and 4080 and 1060; in experiment [5] (setting [16]) it was 3640 and 4430 and 1010. Moreover, the compound was classed as inactive in experiment [7]. For the same compound, the z-score in [8] was -0.785 (inactive) and -0.43 (inactive).

For the compound `CNC(=O)c1cc2c(cn1)[nH]c1ccccc12`, the period change in experiment [1] was -0.24 h (inactive). The inhibition in [2] is 0% (inactive). Moreover, in experiment [3], the fluorescence ratio (interference) was 1 (inactive). Further, the remaining activity in experiment [4] was 99.6% (inactive). The fold change was 0.95 (inactive) and 0.891 (inactive) in experiment [5] (setting [13]); 1.84 and 0.981 in [5] (setting [14]). Also, the cell count in experiment [5] (setting [15]) is 8950 and 7610; in experiment [5] (setting [16]), 9420 and 8540. The call in experiment [7] was inactive. The z-score in experiment [8] is 2.76 (active) and 1.85 (inactive).

Turning to `Cc1cccc(/C=C/c2ccccc2)n1`, the period change in experiment [1] is 0.01 h (inactive). Also, the inhibition in [2] was 0% (inactive). The fluorescence ratio (interference) in [3] was 1 (inactive). The remaining activity in experiment [4] is 108% (inactive). Also, the fold change in experiment [5] (setting [13]) is 0.995 (inactive) and 0.915 (inactive); in experiment [5] (setting [14]), 1.79 and 0.591. The cell count in experiment [5] (setting [15]) is 9190 and 8490; in experiment [5] (setting [16]), 9240 and 9280. Further, the result in experiment [7] was inactive. In addition, the z-score in experiment [8] is 1.12 (inactive) and 0.09 (inactive).

Regarding `NC[C@@H]1O[C@H](C23CC4CC(CC(C4)C2)C3)Cc2c1ccc(O)c2O`, the period change in experiment [1] was 0.01 h (inactive). The inhibition in experiment [2] is -3% (inactive). Also, in experiment [3], the fluorescence ratio (interference) was 0.9 (inactive). Moreover, in [4], the remaining activity is 123% (inactive). Moreover, the fold change in [5] (setting [13]) is 1.09 (inactive) and 0.908 (inactive); in experiment [5] (setting [14]), 1.75 and 0.979. For the same compound, the cell count was 4260 and 7980 in [5] (setting [15]); 3890 and 8790 in [5] (setting [16]). The outcome in [7] was inactive. In addition, the z-score in experiment [8] is -1.5 (inactive) and -0.775 (inactive).
